# System: p38-delta
# Conditions: concentration: 1 μM, replicates: in singlicate; n = 1
# 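Further: KINOMEscan kinase panel screen.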
row,Structure (SMILES),%Inh
1,COc1cc2ncn(-c3cc(OCc4ccc(S(C)(=O)=O)cc4)c(C(N)=O)s3)c2cc1OC [GW869979],0%
2,COc1cc2ncn(-c3cc(OCc4ccncc4)c(C(N)=O)s3)c2cc1OC [GSK336313],42%
3,CCC(=O)c1c(-c2ccccc2)c2cc(Cl)ccc2c(=O)n1Cc1ccc(C(=O)O)cc1,4%
4,FC(F)(F)c1ccc(-c2ncn(CCCN3CCOCC3)c2-c2ccncc2)cc1 [SB-217780],42%
5,Cc1nn2c(=O)cc(N3CCOCC3)nc2n1Cc1cccc(Cl)c1Cl [GSK2342769],17%
6,COc1cc(Nc2ccnc3ccc(C(F)(F)F)cc23)cc(OC)c1OC [GW577382],4%
7,COC(=O)c1c(-c2ccccc2)c2cc(C)ccc2c(=O)n1Cc1ccccc1,21%
8,COc1cccc(C2=C(Nc3cccc(C(=O)O)c3)C(=O)NC2=O)c1 [SB-390770],34%
9,Cc1c(Cn2c(C)nn3c(=O)cc(N4CCO[C@H](C)C4)nc23)cccc1C(F)(F)F [GSK2373690],41%
10,O=C1NC(=O)C(c2ccccc2)=C1Nc1cccc(O)c1 [SB-390534],0%

# System: T1, p38-gamma
# T1 construct: gene MAPK12
# Conditions: concentration: 1 μM, replicates: in singlicate; n = 1
row,Structure (SMILES),%Inh
1,COc1cc(OC)cc(-c2cc3cnc(N)nc3nc2NC(=O)NC(C)(C)C)c1,9%
2,CCC(=O)c1c(-c2ccccc2)c2cc(Cl)ccc2c(=O)n1Cc1cc(C(=O)NC2CC2)n(C)n1,9%
3,Cc1ccc(Oc2ccc(Nc3ncnc4cc[nH]c34)cc2C)cn1,35%
4,CN(C)c1cc(-c2ccc3c(N)n[nH]c3c2)nc(N)n1 [GSK2219329],0%
5,O=C(NCCNc1ccnc(Nc2ccc(F)cc2)n1)Nc1ccc2c(c1)OCO2 [GSK1379882],19%
6,COc1ccc(CNC(=O)NC2CCN(c3ccnc(Nc4ccc(F)cc4)n3)C2)cc1 (centres unmarked) [GSK1379706],4%
7,COc1cc2nccc(Nc3ccc(OCc4ccc(NC(C)=O)cc4)cc3)c2cc1OC.Cl [GW440135],0%
8,CCC(=O)c1c(-c2ccccc2)c2cc(Cl)ccc2c(=O)n1Cc1cc(S(C)(=O)=O)n(CC(F)F)n1,0%
9,COC(=O)c1c(-c2ccccc2)c2cc(Br)ccc2c(=O)n1Cc1ccc(S(C)(=O)=O)cc1,29%
10,CCCNC(=O)Nc1ccc(Oc2ncnc3ccn(C)c23)cc1,3%
11,Fc1cccc(CSc2nnc(-c3ccc4c(c3)CCO4)o2)c1,21%
12,CCC(=O)c1c(-c2ccccc2)c2cc(Cl)ccc2c(=O)n1Cc1cc(S(C)(=O)=O)n(CCC(C)(C)O)n1,26%
13,Cl.NS(=O)(=O)c1cccc(Nc2cc(-c3ccc(F)cc3)n[nH]2)c1 [GW824645],0%
14,Nc1n[nH]c2nnc(-c3ccccc3)c(-c3ccccc3)c12 [GW554060],0%
15,Cn1c(=O)c(F)c(Nc2ccc(I)cc2F)c2c(=O)n(OC[C@H](O)CO)cnc21,39%
16,CCc1ccc(-c2ccc3c(c2)-c2nn(C)cc2S(=O)(=O)N3C)cc1,9%
17,COc1cc(Nc2nccc(N3CCC(NC(=O)C4COc5ccccc5O4)C3)n2)cc(OC)c1OC (centres unmarked) [GSK1379761],39%
18,Cc1ccccc1COc1cc(-n2cnc3cc(Cl)ccc32)sc1C(N)=O [GW813349],20%
19,CCc1nc(-c2cccc(C)c2)c(-c2ccncc2)s1,10%

row,Structure (SMILES),%Inh
1,CN1C(=O)C(Nc2ccccc2)=C(c2ccccc2)C1=O [SB-300079],0%
2,Cc1nnc(-c2ccc3ncn(-c4ccc(S(C)=O)cc4)c3c2)o1 (centres unmarked),0%
3,Nc1n[nH]c2ncc(-c3ccccc3)cc12 [SB-517081],31%
4,COc1cc2ncn(-c3cc(OCCCc4ccccc4)c(C(N)=O)s3)c2cc1OC [GSK205189],0%
5,CN1C(=O)C(Nc2cc(Cl)c(O)c(Cl)c2)=C(c2ccc(Cl)cc2)C1=O [SB-404321],23%
6,COc1cccc(C2=C(N(C)c3ccccc3)C(=O)NC2=O)c1 [SB-334865],0%
7,Cc1ccc(-c2ccc3c(ccc4sc5c(c43)NC[C@@H](C)N=C5N(C)C)n2)cn1,14%
8,OCCCNc1nccc(-c2c(-c3cccc(C(F)(F)F)c3)nn3cc(C(F)(F)F)ccc23)n1 [GW630813],0%
9,COc1cc2ncn(-c3cc(OCc4ccc(S(C)(=O)=O)cc4)c(C(N)=O)s3)c2cc1OC [GW869979],24%
10,COc1cc2ncn(-c3cc(OCc4ccncc4)c(C(N)=O)s3)c2cc1OC [GSK336313],0%
11,CCC(=O)c1c(-c2ccccc2)c2cc(Cl)ccc2c(=O)n1Cc1ccc(C(=O)O)cc1,0%
12,FC(F)(F)c1ccc(-c2ncn(CCCN3CCOCC3)c2-c2ccncc2)cc1 [SB-217780],2%
13,Cc1nn2c(=O)cc(N3CCOCC3)nc2n1Cc1cccc(Cl)c1Cl [GSK2342769],0%
14,COc1cc(Nc2ccnc3ccc(C(F)(F)F)cc23)cc(OC)c1OC [GW577382],0%
15,COC(=O)c1c(-c2ccccc2)c2cc(C)ccc2c(=O)n1Cc1ccccc1,0%
16,COc1cccc(C2=C(Nc3cccc(C(=O)O)c3)C(=O)NC2=O)c1 [SB-390770],0%
17,Cc1c(Cn2c(C)nn3c(=O)cc(N4CCO[C@H](C)C4)nc23)cccc1C(F)(F)F [GSK2373690],0%
18,O=C1NC(=O)C(c2ccccc2)=C1Nc1cccc(O)c1 [SB-390534],15%

# — paper PMC5540273 (PLoS ONE, 2017)
